VHR inh abs: inhibitors of human VHR1 phosphatase (DUSP3); inhibition, % at 13.3 µM; 290,000 compounds, 0.52% hits; recombinant VHR phosphatase, pNPP absorbance; P51452; in the data active = inhibition above about 50%
SSB-PriA inh: inhibitors of Klebsiella pneumoniae PriA binding to SSB C-terminal tail | AlphaScreen SSBct-PriA binding, biotinylated peptide | inhibition, % at 33 µM | 430,000 compounds, 0.6% hits | AID 1272365; in the data active = inhibition mostly above about 37%, no sharp cut-off; inactive = mostly below about 20%;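 also: plate controls were negative control peptide for no effect and reference peptide for full effect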
SARS 3CLpro inh: SARS-CoV 3CLpro protease inhibition | inhibition, % at 6 µM | recombinant SARS-CoV 3CLpro, quenched FRET peptide cleavage | AID 1706 | 290,000 compounds, 0.14% hits | P0C6X7; in the data active = inhibition above about 12%
RecA splice inh: Mtb RecA intein splicing inhibition. cell-free RecA intein splicing, fluorescence. P9WHJ3. AID 2221. 290,000 compounds, 0.75% hits. inhibition, % (concentration not given with the values); in the data active = inhibition above about 30%;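 also: 0% = vehicle wells and 100% = reference inhibitor control wells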
CCHF vOTU inh-1: blocks the CCHF virus ovarian tumor domain protease; 370,000 compounds, 0.55% hits; inhibition, % at 11.5 µM; AID 651958; CCHFV vOTU protease, Pep-AMC fluorescence; also: 0% = vehicle wells with enzyme and 100% = no enzyme wells
CCHF vOTU inh-2: CCHFV vOTU protease inhibition, confirmation; inhibition, % at 11.5 µM; shares compounds with CCHF vOTU inh-1; 1,900 compounds, 17% hits; Recombinant CCHFV vOTU, Pep-AMC fluorescence
The depositor's hits bear a star; i = inactive; nt = no result shown. Compounds with a hit are over-represented: about 1.7% of the library has one in this group of screens. Rule as the data show it, unless noted: active = inhibition above about 30%; inactive = the rest.

SMILES | VHR inh abs | SSB-PriA inh | SARS 3CLpro inh | RecA splice inh | CCHF vOTU inh-1 | CCHF vOTU inh-2
O=S(=O)(Nc1cc(Sc2cccc3cccnc23)c(O)c2ccccc12)c1ccccc1 | 5 | 8 | 9 | 8 | 40* | -3
O=C(NCCn1nc(C2CC2)n(-c2ccccc2)c1=O)C1COc2ccccc2O1 (stereo not drawn) | nt | 2 | nt | nt | nt | nt
CN(C)c1ccc(C=c2c3ccccc3n3c2cc(-c2ccccc2)[n+]3C)cc1 | nt | 55 | nt | nt | 48* | 1
CCCCC[C@H](C)N1C[C@@H](COCc2ccccc2)Oc2cc(N3CCC[C@H]3C(N)=O)ccc2S1(=O)=O | nt | nt | nt | nt | 35* | 2
O=C(NCc1cccs1)C(=O)NCC(c1ccco1)N1CCN(c2ccccc2)CC1 (stereo not drawn) | 2 | -6 | 0 | 1 | 31* | -5
COc1ccc(NC(=O)Cn2nc(C(F)(F)F)c3c2CCCC3)c(OC)c1 | -10 | -17 | 0 | 2 | 30* | -21
COc1ccc(-n2c(C)nc3ccc(NS(=O)(=O)c4ccc([N+](=O)[O-])cc4)cc3c2=O)cc1 | nt | 7 | nt | nt | nt | nt
O=[N+]([O-])c1ccc(N2CCCCCC2)c2nonc12 | 4 | -13 | -7 | -14 | 14 | nt
CC(C)(C)c1cc(=O)[nH]c2nnc(SCC(=O)N3N=C(c4cccs4)CC3c3ccc(F)cc3)n12 (stereo not drawn) | nt | -14 | nt | nt | nt | nt
OC(c1ccc(F)cc1)c1nc(-c2ccoc2)cs1 (stereo not drawn) | nt | nt | nt | nt | -5 | nt
O=C1CC(NCc2ccncc2)C(=O)N1c1ccccc1 (stereo not drawn) | -16 | -14 | -4 | -2 | 35* | -9
CCOc1ccc(N2C(=O)C(=O)C(=C(O)c3ccccc3)C2c2ccccc2[N+](=O)[O-])cc1 (stereo not drawn) | nt | 4 | nt | nt | nt | nt
Nc1ccc2ccc(N)cc2c1 | nt | nt | nt | nt | 34* | -32
COc1ccc(C(=O)/C=C/c2ccc(OCc3ccccc3)cc2)cc1CSCC(=O)O | -7 | -3 | 4 | 21 | 36* | 3
CCOC(=O)C(/C=C(\C#N)C(=O)OCC)=C(/N)N1CCN(c2ccccc2)CC1 | 18 | nt | -1 | -3 | 33* | 8
O=C(N/N=C/c1cccs1)c1cccc(NC(=O)c2ccc(Cl)cc2)c1 | 0 | nt | -1 | -1 | 46* | 5
CCOc1cc(-c2nnc(NC(=O)/C=C/c3cccs3)o2)cc(OCC)c1OCC | nt | 0 | nt | nt | nt | nt
O=c1oc2ccccc2c(NC2CCCCC2)c1NS(=O)(=O)c1ccc(F)cc1 | 23 | 7 | 6 | -2 | 11 | nt
CCCCn1c(NS(=O)(=O)c2ccccc2)c(C(=O)OCC)c2nc3ccccc3nc21 | 35 | 33 | 1 | i | 35* | 74*
Cc1ccccc1OCC(O)CN1CCN(CCN2C(=O)c3cccc4cccc(c34)C2=O)CC1 (stereo not drawn) | 21 | 34 | -1 | 4 | -7 | nt
COc1ccc2c(n1)Sc1nc3ccccc3nc1N2 | 6 | -1 | -4 | -4 | 59* | -2
CCc1cc[n+](C2=C([O-])c3ccccc3C(=O)/C2=N\S(=O)(=O)c2cccs2)cc1 | -4 | nt | 2 | 30 | 105* | 103*
COc1cc(NS(=O)(=O)c2ccc(C)cc2)c2ncccc2c1 | 18 | -6 | -3 | 12 | -4 | nt
Cc1ccccc1-n1c(/C=C/c2ccccn2)nc2ccccc2c1=O | 23 | -3 | -1 | -6 | 32* | 0
COc1cc(/C=C2\C(=O)ON=C2c2ccc(Cl)cc2)ccc1O | nt | -5 | nt | 25 | -1 | nt
SMILES | VHR inh abs | SSB-PriA inh | SARS 3CLpro inh | RecA splice inh | CCHF vOTU inh-1 | CCHF vOTU inh-2
CC(C)Oc1ccc(CN2CCC2(C)C(=O)Nc2ccc3c(c2)OCO3)cc1 (stereo not drawn) | nt | nt | nt | nt | 34* | -10
c1ccc(CN=C2NN=C(c3ccccc3)CS2)cc1 | 6 | 15 | 6 | 6 | 1 | nt
O=C(CSc1cccc2cccnc12)Nc1ccccc1 | nt | 44 | nt | nt | nt | nt
COc1cc(C=NN=C2NC(=O)C(c3ccccc3)S2)ccc1O (stereo not drawn) | nt | 1 | nt | nt | nt | nt
CCCCCCCCN1C(=O)[C@H](CC(=O)N2CCCCC2)C[C@@]2(C(=O)OC)CC(C)(C)CC=C12 | nt | nt | nt | nt | 33* | 13
CS(=O)(=O)c1nc(S(=O)(=O)c2ccc(Cl)cc2)c(N2CCC(C(N)=O)CC2)s1 | -5 | -5 | 7 | 0 | 10 | nt
Cc1[nH]n(-c2ccccc2)c(=O)c1/C=N/NC(=O)c1cccc([N+](=O)[O-])c1 | 28 | nt | -4 | nt | 10 | nt
CCc1ccc([C@@H]2CC=C(C(=O)O)[C@H](c3ccc(C(C)(C)C)cc3)N2S(=O)(=O)c2ccc(C)cc2)cc1 | nt | 2 | nt | nt | 46* | 0
O=C(Cn1cnc2ccccc2c1=O)N1CCc2ncncc2C1 | nt | -3 | nt | nt | nt | nt

Screening results (PubChem BioAssay)
